High-throughput results from PubChem.
Shown are actives, neighbours in structure and some others; about 0.4% of the full set was active somewhere.
AID inhibitor = Primary qHTS assay for inhibitors of Activation Induced Cytidine Deaminase (AID): AID signal; Single-stranded DNA cytosine deaminase (Homo sapiens), Q9GZX7; AID deamination FRET fluorescence, UDG-coupled, 4 h; Potency, µM (titrated, usually from 115 µM), hits mostly inhibitors; hit rate 0.32% among 91,000; further: nearly all actives have a fitted effect of over 25% in size
Target sequence (Q9GZX7 whole entry, looked up): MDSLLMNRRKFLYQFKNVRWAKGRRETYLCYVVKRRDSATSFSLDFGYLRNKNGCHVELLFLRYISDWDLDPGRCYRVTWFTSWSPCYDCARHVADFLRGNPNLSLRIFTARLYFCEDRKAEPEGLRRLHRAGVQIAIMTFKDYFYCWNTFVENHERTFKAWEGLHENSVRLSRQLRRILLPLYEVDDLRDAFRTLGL
UDG counterscr = Primary qHTS assay for inhibitors of Activation Induced Cytidine Deaminase (AID): UDG Counterscreen signal; FRET deamination/UDG coupled assay, UDG read, 4 h; Potency, µM (series often up to 115 µM), inactives show at the top dose activity change, negative = inhibition, actives largely listed as inhibitors; hit rate 0.14% among 91,000; AID 1347430, 2020; further: nearly all actives have a fitted effect of over 65% in size
Starred values were filed as active, the others as inactive; i = inactive; ? = inconclusive. The call rests on the fitted dose curve; in most records, active means well fitted curve in the direction sought with a large enough effect; inconclusive means small, poorly fitted or top-dose-only effect, or another doubt; inactive means no such curve, though single readings can be large; an effect the other way counts as inactive or inconclusive. On the % scale 0 is the no-effect control and ±100 the full control effect; potency means the concentration at half of the fitted maximal effect.

SMILES | AID inhibitor | UDG counterscr
COCCNC(=O)c1cc2c(Cl)nc3ccc(C)cc3c2s1 | ? | 7.8%
Cc1nnc(SCc2nc(-c3ccc(Cl)cc3)no2)n1-c1ccc(F)cc1 | ? | 79.4µM*
COc1ccc(-c2coc3cc(OC(C)=O)ccc3c2=O)cc1 | i | 1.2%
COc1cc(Cl)c(C)cc1NC(=O)C(C)N1CCN(S(=O)(=O)c2ccccc2C#N)CC1 (configuration not stated) | i | 7.2%
Cc1ccc2nc(Cl)c3cc(C(=O)NCCCN(C)Cc4ccccc4)sc3c2c1 | ? | 79.4µM*
CN(Cc1cnn(C)c1)C(=O)c1nn(-c2ccccc2)c(=O)c2ccccc12 | i | 2.6%
COc1ccc(C(C)=O)c(OCc2cc(Br)ccc2OC)c1 | i | 7.0%
Cc1ccc(S(=O)(=O)N(Cc2ccccc2)c2nc3nc(C)cc(C)n3n2)cc1 | i | -12.4%
CCc1ccc(-c2nc3c(c(SCc4ccccc4)n2)Cc2c(CO)cnc(C)c2O3)cc1 | i | -6.9%
CCc1ccc(CNC(=O)C(CC)n2nc(C)c3c(C)n(-c4ccccc4)nc3c2=O)cc1 (configuration not stated) | 70.8µM* | -20.2%
CN(CC(=O)Nc1cccc(F)c1)C(=O)C1CCN(c2ccc(C#N)cn2)CC1 | i | -17.5%
COc1cc(C2CC(=O)Nc3nc(N4CCCCC4)sc32)cc(OC)c1OC (configuration not stated) | 35.5µM* | -8.1%
CC(C)c1ccc(CS(=O)(=O)Cc2ccc(C#N)cc2)cc1 | i | -9.4%
CCOC(=O)C1=C(C)NC(=O)NC1c1cn(-c2ccccc2)nc1-c1ccc(OCC)cc1 (configuration not stated) | ? | -16.0%
N#Cc1ccccc1OCc1csc(-c2ccccc2)n1 | ? | 89.1µM*
Cc1cccc(N2CCN(c3ncnc4onc(C)c34)CC2C)c1 (configuration not stated) | i | 0.7%
O=C1c2ccccc2-c2ccccc21 | i | -0.1%
O=C(O)c1cc(-c2ccccc2)nc2ccc(F)cc12 | i | 12.3%
O=S(=O)(Cc1coc(-c2cccc(Cl)c2)n1)CC1CCCO1 (configuration not stated) | i | -4.7%
O/N=C\c1ccc(OCc2ccccc2Cl)cc1 | i | -5.2%
Cc1nc2nc(SCC(=O)N(C)Cc3ccccc3)nn2c(C)c1Cc1ccccc1Cl | 44.7µM* | -15.3%
CCC(C)Cn1c(/C=C/c2ccccc2)nc2ccccc21 (configuration not stated) | ? | 79.4µM*
c1ccc(CNCc2ccc(OCc3ccccc3)cc2)cc1 | i | -9.0%
O=C(Nc1cccc(C(F)(F)F)c1)C1CCN(S(=O)(=O)c2cccs2)CC1 | ? | 79.4µM*
CC(C)Cn1c(/C=C/c2ccc(F)cc2)nc2ccccc21 | i | 14.4%
SMILES | AID inhibitor | UDG counterscr
Nc1ncnc(Nc2ccccc2Cl)c1[N+](=O)[O-] | i | 8.4%
Cc1ccc(CN(C(=O)COc2ccc(Cl)cc2Cl)C2CCS(=O)(=O)C2)o1 (configuration not stated) | i | -11.9%
O=C(C1=C(O)C(=O)N(c2nc3ccc(Cl)cc3s2)C1c1ccco1)c1ccco1 (configuration not stated) | 50.1µM* | -4.9%
Cc1ccc(OCC(=O)N(Cc2nc(-c3ccccc3)no2)C(C)C)cc1C | i | -0.1%
CCc1ccc(S(=O)(=O)c2nnn3c2nc(N2CCC(C(N)=O)CC2)c2cc(Cl)ccc23)cc1 | 25.1µM* | -14.4%
Cc1cc(C)n(-c2nc3c(c(=O)n(CC(C)C)c(=O)n3C)n2CCc2ccccc2)n1 | i | -1.9%
Cc1nnc(NC(=O)c2ccc3ccn(C)c3c2)s1 | i | -1.9%
O=C(NCCc1ccc2c(c1)OCCO2)c1ccc(NC(=O)c2cccs2)cc1 | i | -18.1%
COc1ccc(-c2nc3c(c(SCC(=O)Nc4cccc(O)c4)n2)Cc2c(CO)cnc(C)c2O3)cc1 | 44.7µM* | -14.9%
Cn1c(SCc2ccc(F)cc2)nc2ccc(C(=O)NCc3ccc(F)cc3)cc21 | 28.2µM* | 0.5%
